Shown is part of a subset that was picked to be rich in hits.
Pf apPOL inh: Pf-apPOL DNA polymerase inhibition; Recombinant Pf-apPOL, molecular beacon fluorescence, 1.5 h; inhibition, % at 10 µM; actives 0.25% (n = 210,000); AID 1794808
mHTT-CaM PPI inh: mHTT-calmodulin interaction abrogation; P42858; AlphaScreen His-mHTT/GST-CaM binding, luminescence; inhibition, % at 15 µM; actives 3.6% (n = 190,000); AID 1671202;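 further: 0% = both proteins with DMSO and 100% = one protein alone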
Starred values were filed as active, the others as inactive; . = no result shown. No stated cut-off is given here; in the data, active means inhibition above about 50%; inactive means the rest.

SMILES	Pf apPOL inh	mHTT-CaM PPI inh
COc1cc(C=C2SC(=S)N(c3cccc(O)c3)C2=O)ccc1O	-80.7	80.9*
O=C(Cc1cccc(F)c1)N1CCC(COc2ccc(C(=O)N3CCCCC3)cc2)CC1	-1.7	11.2
CCCC(=O)N1CCCN(C2=NS(=O)(=O)C(c3ccc(C)cc3)=C2C)CC1	-3.1	5.3
Cc1ccccc1Oc1cc(N2CCN(C(=O)C(C)Cl)C(C)C2)ncn1 (stereo unspecified)	-2.9	8.4
CC(C)(C)CNC(=O)c1cc(=O)[nH]c2ccccc12	-2.1	-4.0
Cc1cc(NC(=O)CSc2nnc(C3COc4ccccc4O3)o2)no1 (stereo unspecified)	5.0	72.1*
Cc1cc([N+](=O)[O-])ccc1NC(=O)c1ccccc1-c1ccccc1C(=O)O	-1.8	1.0
O=C(Nc1ccc2c(c1)CCC2)N1CCc2c(nc3cc[nH]n3c2=O)C1	-1.6	0.5
COc1ccccc1C1Nc2ccccc2NC2=C1C(=O)CC(c1ccc(Cl)cc1)C2 (stereo unspecified)	-11.1	5.0
CCc1ccc(NC(=O)CSc2nnc(-c3ccco3)o2)cc1	-9.4	0.4
O=C(COc1ccc(Cl)cc1Cl)Nc1nnc(Cc2ccc3c(c2)OCO3)o1	-206.7	91.9*
CCOc1cc(-c2ccc(O)c(O)c2)cc(=O)c2c(C)oc(C)c12	-2.9	47.0
Cc1c(NC(=O)c2ccccc2I)cccc1-c1nc2ccccc2s1	-4.5	3.7
COc1ccc(NC(=O)CN(c2ccc(Cl)cc2)S(C)(=O)=O)cc1Cl	5.7	-2.4
COc1ccc(NC(=O)C2CCCN(S(=O)(=O)c3cccs3)C2)c(OC)c1 (stereo unspecified)	7.4	12.0
Cc1ccc(NC(=O)C2CCN(c3nccnc3Oc3ccccc3)CC2)cc1F	-0.9	12.1
Cc1nc2nc(SCc3cc(=O)n4ccccc4n3)nn2c(C)c1Cc1ccccc1	-10.6	22.0
O=c1[nH]cnc2c1nc(N1CCNCC1)n2C1OC(CO)C(O)C1O (stereo unspecified)	.	-4.7
COCCNS(=O)(=O)c1cc(Cl)ccc1OC	-1.3	-6.9
Cn1nc(-c2nc(C3CC3)no2)c2c1CCN(C(=O)c1cccc(F)c1)C2	3.8	5.0
COc1ccc(C(=O)Nc2nc(CC(=O)Nc3ccc4c(c3)OCCO4)cs2)cc1	-1.6	16.9
CCCCC(=O)NC(c1ccc2c(c1)OCO2)c1cc([N+](=O)[O-])c2cccnc2c1O (stereo unspecified)	-5.9	98.7*
COc1cccc(C2=NC(C)(C)NC(c3cc(Br)ccc3O)C2)c1 (stereo unspecified)	-4.0	100.0*
COCCn1cc2c3c(cccc31)CN(C(=O)c1cccc(C(F)(F)F)c1)CC2	-4.6	69.6*
CCc1ccccc1NC(=O)C1CC(=O)N(CCc2c[nH]c3ccc(F)cc23)C1 (stereo unspecified)	-2.7	6.1
SMILES	Pf apPOL inh	mHTT-CaM PPI inh
Cc1ccnc(NC(=O)CSc2ccccn2)c1	-28.3	.
O=C1S/C(=C\c2ccc(O)cc2)C(=O)N1c1ccccc1	-0.1	18.0
Cc1ccc(C(=O)Nc2nnc(C(C)C)s2)cc1	3.4	-1.9
O=C1CC(c2ccco2)CC2=C1C(c1ccccc1)C1=C(N2)c2ccccc2C1=O (stereo unspecified)	-7.0	28.0
CC(=O)Nc1ccc(S(=O)(=O)n2cccn2)cc1	-11.0	1.3
Cc1ccc(S(=O)(=O)N=C2C=CC(=NS(=O)(=O)c3ccc(C)cc3)C=C2)cc1	-2.3	23.0
Cc1ccc(NC(=O)COc2ccc(Br)cc2)cc1	80.5*	-16.1
COc1ccc(C(=O)NCCc2c[nH]c3ccccc23)cc1	-5.8	1.5
CN(C)c1ccc(N2CCC(C(=O)NCCc3c[nH]c4ccccc34)CC2)nn1	2.1	96.4*
CCC(CC)C(=O)Nc1ccc(C(C)=O)cc1	0.7	-0.2
O=C1C2=C(Nc3ccccc3SC2c2ccccc2[N+](=O)[O-])c2ccccc21 (stereo unspecified)	2.8	53.0*
CN(C)C=C1COc2ccc(Cl)cc2C1=O	-9.5	.
Cc1ccc(C2CC(C(F)(F)F)n3nc(C(=O)N4CCCC4)cc3N2)cc1 (stereo unspecified)	-5.2	32.0
COc1ccccc1C1CC(c2cccc(F)c2)=NN1C(=O)CN1CCOCC1 (stereo unspecified)	-3.2	65.7*
COc1ccc(/C=C/C(=O)Nc2ccc(Cl)cc2)cc1OC	-2.2	4.0
COc1ccc(-c2ccc(CN3C(C(C)C)C(=O)N(Cc4cn(CCC5OCCO5)nn4)CCS3(=O)=O)cc2)cc1OC (stereo unspecified)	7.5	49.4
Nc1nc(NC(=O)C(Cl)(Cl)Cl)nn1-c1ccccc1	2.4	84.9*

Screens from PubChem BioAssay.
